Experimental data reported in PubChem BioAssay AID1347426 (Functional Genomics Laboratory (NCATS/FGL), 2020).
About 1,400 (4.5%) of roughly 31,000 sequences were called active. This excerpt belongs to a sample that is enriched for actives. Unmarked numbers belong to inactive results.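 The calls were made as follows: active = median seed-adjusted z-score above 1 or below -1; inactive = the rest.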

assay: Novel Modifiers of Survival Motor Neuron (SMN) Protein: Gene Identification via Genome-wide siRNA Screen; details: HEK293T SMN2-luciferase reporter, siRNA knockdown, 72 h; actives lie on both sides;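 also: luminescence tracks full-length SMN protein made from the SMN2 reporter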
Summary of the method: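 siRNA screen, 10418 genes ×3 siRNAs; 1 pmol/well, lipid reverse transfection into HEK293T SMN2-luc reporter line. 72 h, 37 °C, 5% CO2; ONE-Glo readout. Data: neg-ctrl normalized, log10, MAD; hit = MAD >1.0 or < -1.0.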

First: GAAGCUCUACUCACAGUUUTT against GSTM2
Second: CUUAACCUGUGGAAUCGAATT against NIPA2
The median seed-adjusted z-score of the first is lower: -0.464 for the first, -0.103 for the second.

Compared with GCAAGAUGAUUUUAUCUCUTT against CDA, CAUUAAAGCAGCUACCAAUTT against PSMC3IP is lower in median seed-adjusted z-score: 0.471 for the first, -0.0482 for the second.

Going from GCAACAGCAUUAUGACCCATT against COL10A1 to GGUUGCGGCUCAGAACAAATT against OAS3, the median seed-adjusted z-score rises from -0.0291 to 0.147.

Compared with GGACCUGAUUGAUGCCGUCTT against PYCR1, AGACCUCGAUUUCACAGUATT against PRMT8 is higher in median seed-adjusted z-score: -0.171 for the first, 0 for the second.

Going from GGAAGUGCCCAGUGACUUATT against SLPI to GCACUGUCACUAAGCAGAATT against CHEK2, the median seed-adjusted z-score rises from 0.274 to 0.585.

First: GAGAGAUCAUUGCAAAGCATT against HNRNPM
Second: GGAGAGACUUUUUACAACUTT against CACNG6
The median seed-adjusted z-score of the first is higher: 0.499 for the first, -0.0499 for the second.

Going from CUGUCCAUAGUGUCAUUAATT against GALNT1 to CUUGUCAAGUACGACCUUATT against NINJ1, the median seed-adjusted z-score rises from -0.164 to -0.061.

First: GGCUGUUCGAGUCCUGAAATT against FMO1
Second: GAGCAGGUGUUAUUAUGGATT against CLCN3
The median seed-adjusted z-score of the first is higher: 0.323 for the first, -0.0801 for the second.

Compared with GUUCAGCCGUGGAAAGAAATT against WFDC6, CCUACUCAAUGUGAUAUAUTT against ADAMDEC1 is lower in median seed-adjusted z-score: 0.0443 for the first, 0.0106 for the second.

Going from CCCUUAAUCUACAAUAUCATT against PHTF1 to GUCCCGAUCUGUGCUCUGATT against DUSP2, the median seed-adjusted z-score rises from 0.0129 to 0.576.

Going from GGAGUACCAUAGAUACAGATT against PPIG to GCCUCUAUUUGAUAAGCGATT against NAP1L1, the median seed-adjusted z-score rises from -0.0192 to 0.263.

First: GCGUUGGUCGGGAUGAUUATT against P2RY10
Second: GGAGGUCUAUAUUAUAAGATT against CFHR4
The median seed-adjusted z-score of the first is lower: -0.432 for the first, -0.0972 for the second.

First: GCAUUAGAAACUUACAAGATT against TROVE2
Second: CGAGUGUUCCCGGACAACATT against PODNL1
The median seed-adjusted z-score of the first is higher: 0.399 for the first, -0.448 for the second.

First: GCUCAGCCCUUACUGUACATT against ZNF569
Second: GAUUGACCUGCGUUACGAATT against ADCK2
The median seed-adjusted z-score of the first is higher: 0.425 for the first, 0.0823 for the second.

Compared with UGCCUUAUCUGGAAGCAAATT against ERMAP, GGGAAACGAUAUUCAUACATT against ADAMTS19 is lower in median seed-adjusted z-score: -0.276 for the first, -0.39 for the second.

Going from GUUUCGGACCUAUCUCUGATT against RBM3 to CAAAGUGGAUUCAAAGAUUTT against PRKCH, the median seed-adjusted z-score rises from 0.0539 to 0.761.

Going from CACCUUUUCUGGAUAGAGATT against DSC1 to GCCUUAUGAUGGAAGAGAUTT against EYA2, the median seed-adjusted z-score rises from -0.151 to 0.111.

Compared with GUUCUACCGUGGACAGCAATT against CLCN1, CAACAACAAUCAUAGCUGATT against SSBP1 is lower in median seed-adjusted z-score: 0.314 for the first, -0.456 for the second.

First: GACUGGAAAUGAUUCGAGATT against RTCD1
Second: CCUAUGGACUGAACAGGGATT against ZDHHC3
The median seed-adjusted z-score of the first is lower: 0.0794 for the first, 0.229 for the second.

Compared with CAUUCUGACCGUGAACAAUTT against CTRB1, CGAUGACUCAGAAAAGCGATT against ARHGEF10 is higher in median seed-adjusted z-score: -0.214 for the first, 0.22 for the second.

Going from CGAGGAUAUUGACUGGGUATT against PRKCZ to GCCCUGCAUUUGCGAUGAATT against ZNF169, the median seed-adjusted z-score rises from -0.175 to 0.

Going from GGAAAGAGUUCAGUCGGAATT against ZNF671 to GAAAGAUUGUACCAGUUGATT against CMPK1, the median seed-adjusted z-score falls from -0.0551 to -0.363.

Compared with GCGAGUGUGAGAAAACAUUTT against ZFP3, GAGCGAGACAUAAAAUAUUTT against ZNF257 is higher in median seed-adjusted z-score: 0 for the first, 0.306 for the second.

First: CCCAAGAAAUAUUAACAUUTT against AP3S1
Second: CGUCAUGAGCCUCUACGAATT against PTPN5
The median seed-adjusted z-score of the first is higher: 0.787 for the first, 0.22 for the second.

Compared with GGAAAUCCAUCUACCGCUATT against SORL1, GAUCAGGUGCUGUUCCAUATT against DGAT2L3 is lower in median seed-adjusted z-score: 0.357 for the first, 0.247 for the second.

Compared with GACUGCUGCUUAUCAACAATT against SPR, GACCUUACCUCAGACUAGATT against EXOG is higher in median seed-adjusted z-score: 0.0329 for the first, 0.746 for the second.

Going from AGAUGUACCUGUUCGUGUATT against DNASE1L2 to GCACUGGAGAAGUAUGUGATT against ALOX12B, the median seed-adjusted z-score rises from -0.228 to 0.0071.

With GCAAAGAUAGAAGAAGAUATT against DDI2 the median seed-adjusted z-score was 1.27 (active).
In the case of CAGAGUAUGUAAAUAGACATT against CAPRIN1, the median seed-adjusted z-score is reported as 1.36 (active).
With GCCUCUACAGCAGAAGAAATT against LAMB2 the median seed-adjusted z-score was 1.12 (active).
In the case of GAAAUACAAGGAAUCUGAATT against TMTC4, the median seed-adjusted z-score is reported as -1.16 (active).
In the case of GCACCGUGGUGUCAACCAUTT against KCNK12, the median seed-adjusted z-score is reported as 1.04 (active).
In the case of GGAUCGCUGUCUCUAACUUTT against RRM1, the median seed-adjusted z-score is reported as -5.51 (active).
For GAUACGCUAUGAACUCUCATT against RCE1, the median seed-adjusted z-score was -1.19 (active).
For GAUUCCCUGCAUCAACUAATT against SQLE, the median seed-adjusted z-score was -1.14 (active).
With GUUAGGUAGUAGAAACAAATT against TCFL5 the median seed-adjusted z-score was 1.52 (active).
For GUCUAGAUGAUCACAAGUATT against PSMD1, the median seed-adjusted z-score was -1.61 (active).
With GUCUGGAGAUCAUAUUUUUTT against PIM3 the median seed-adjusted z-score was -1.01 (active).
In the case of CACUUGCACAGAUACCCUUTT against COLEC12, the median seed-adjusted z-score is reported as -1.04 (active).
In the case of CGAAUUUCCUAGUAAACCATT against TFAP2C, the median seed-adjusted z-score is reported as 1.28 (active).
In the case of CAUCGAGGGUCAUACUAUUTT against POLR2A, the median seed-adjusted z-score is reported as -3.81 (active).
In the case of GGACCUACGUUGCAGUUCATT against SUZ12, the median seed-adjusted z-score is reported as -1.65 (active).
